# CYP2C9 act = CYP2C9 (human) activation; recombinant CYP2C9, luciferin-H conversion, luminescence; hits give high values; factor 1 = untreated enzyme, 0 = blocked; activation factor at 5 µM; 96,000 compounds, 1.4% hits;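 active = activation factor of 2 or more for CYP2C9 at a 5 µM dose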
# CYP2C9 inhib = blocks human cytochrome P450 2C9; P11712; CYP2C9 Supersomes, luciferin-H conversion, luminescence; inhibition, % at 5 µM; 96,000 compounds, 20% hits; AID 777;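 active = blocking of liver enzyme CYP2C9 beyond about 50% at 5 µM, limit read from the data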
# CYP2C19 inh = inhibitors of human CYP2C19; inhibition, % at 5 µM; CYP2C19 Supersomes, luciferin-H EGE luminescence, 30 min; AID 778; 96,000 compounds, 21% hits; P33261;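 active = CYP2C19 inhibition above a set limit at 5 µM in the primary screen, cut at about 50% in these data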
# Target sequence (P33261 whole entry, looked up): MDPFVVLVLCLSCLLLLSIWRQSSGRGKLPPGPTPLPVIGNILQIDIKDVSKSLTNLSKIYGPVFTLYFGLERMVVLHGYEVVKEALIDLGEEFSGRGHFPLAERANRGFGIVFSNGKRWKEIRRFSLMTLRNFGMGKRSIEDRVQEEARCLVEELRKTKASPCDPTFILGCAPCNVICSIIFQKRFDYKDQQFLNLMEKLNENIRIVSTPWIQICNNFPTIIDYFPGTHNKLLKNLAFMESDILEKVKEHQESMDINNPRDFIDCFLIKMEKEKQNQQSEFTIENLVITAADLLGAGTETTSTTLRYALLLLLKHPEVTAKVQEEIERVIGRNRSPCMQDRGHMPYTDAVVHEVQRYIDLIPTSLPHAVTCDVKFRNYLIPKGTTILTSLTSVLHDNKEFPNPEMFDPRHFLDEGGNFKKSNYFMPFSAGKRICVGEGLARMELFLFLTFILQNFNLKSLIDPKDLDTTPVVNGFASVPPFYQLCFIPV
# Measles CPE = protection of cells from measles virus; Measles virus-infected cells, CPE protection, absorbance; protection (pct of control), % at 4 µM; 140,000 compounds, 1.5% hits; in the data active = protection mostly above about 24%, no sharp cut-off; inactive = mostly below about 26%
# CYP2C19 act = increases human CYP2C19 enzyme activity. P33261. recombinant CYP2C19, luciferin-H EGE luminescence; hits give high values; 0 = fully inhibited enzyme, 1 = untreated enzyme. activation factor at 5 µM. 96,000 tested, under 10 active. AID 1025;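 active = activation factor of at least 2 at 5 µM in the primary screen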
# Numbers stand for hits; – = inactive; · = not tested or not shown. Most compounds without a hit are left out; they make up all but 22% or so of the library.
SMILES,CYP2C9 act,CYP2C9 inhib,CYP2C19 inh,Measles CPE,CYP2C19 act
Cn1c(SCc2ccon2)nc2ccccc2c1=O,–,–,–,–,–
Cc1cc(C)c2cc3c(N)c(C(=O)N4CCc5ccccc5C4)sc3nc2c1,–,–,–,–,–
COc1ccc(Br)cc1S(=O)(=O)N1CCCC1,·,·,·,–,·
Cc1c(NC(=O)C(C)Sc2ccc3ccccc3n2)c(=O)n(-c2ccccc2)n1C (configuration not stated),–,–,–,–,–
Nc1ncc(Br)cc1S(=O)(=O)NCCC(=O)Nc1cccc(Cl)c1,–,–,66.3,–,–
COC(=O)c1[nH]c2cc(OC)ccc2c1NC(=O)c1nonc1C,–,–,–,–,–
O=C(CCSc1nc(-c2ccc3c(c2)OCO3)cc(C(F)(F)F)n1)NCc1ccco1,–,65.2,69.1,–,–
CCN(CC)C(=O)C(=O)Nc1cc(C(F)(F)F)ccc1Cl,–,–,–,–,–
O=C(NC1CCCCC1)N1CCN(c2ncccn2)CC1,–,–,60,–,–
COC(=O)c1sc(NC(=O)c2ccc(C)o2)nc1C,·,·,·,–,·
O=C(Nc1ccc2c(c1)OCO2)c1cnc2n(c1=O)CCS2,·,·,·,–,·
COC(=O)c1ccc(CSc2nnc(CNC(=O)COc3ccc(Cl)cc3)o2)o1,–,68,–,–,–
Cc1cc(C)nc(-n2nc(C)c(Oc3ccccc3O)c2C)n1,–,–,–,–,–
Cc1ccc(C(=O)NC(=S)NCC2CCCO2)cc1 (configuration not stated),–,–,68,–,–
CC(C)(C)c1ccc(C(=O)CS(=O)(=O)c2ccccc2)cc1,–,–,–,48.3,–
CN1CCN(S(=O)(=O)c2ccc(N)cc2)CC1,·,·,·,–,·
CCOC(=O)CCc1c(C)c2ccc(OCC(=O)OC(C)C)cc2oc1=O,–,–,–,–,–
COc1ccc(OC)c(NS(=O)(=O)c2ccc3c(c2)CCC(=O)N3)c1,–,–,53.3,–,–
O=C(NC1CCCCC1)N(Cc1cc2cc3c(cc2[nH]c1=O)OCCO3)C1CCCCC1,–,75,–,–,–
CC(C)CN1C(=O)c2ccc(C(=O)Nc3ccncc3)cc2C1=O,–,97.3,97.9,–,–
COc1ccc(NC(=O)CSc2nc3ccccc3c(=O)n2CCC(=O)N2CCCCC2)cc1,·,·,·,–,·
CC1=C(C#N)C(Nc2cc(C)ccn2)(C(F)(F)F)C(=O)N1 (configuration not stated),–,–,76,–,–
Cc1cc(NC(=O)Cn2nc(C(F)(F)F)c3c2CCC3)n(-c2ccccc2)n1,–,62,80,–,–
O=C(NCCCn1ccnc1)c1ccc(Br)o1,–,–,59,–,–
O=C(CCn1nnc(-c2cccs2)n1)NC1CCCCC1,–,–,76,–,–
SMILES,CYP2C9 act,CYP2C9 inhib,CYP2C19 inh,Measles CPE,CYP2C19 act
CCn1c(C(=O)N2CCCC(C(=O)NCCCc3ccccc3)C2)cc2sccc21 (configuration not stated),·,·,·,–,·
COc1cccc(/C=N/c2sc(Cc3ccccc3)c(C)c2C(N)=O)c1O,·,·,·,–,·
NS(=O)(=O)c1ccc(NCc2ccccc2OCc2ccccc2F)cc1,–,75,–,–,–
CCCc1cc(C(=O)NCC(C)C)no1,–,–,–,–,–
Fc1ccccc1Cn1nnc2c(-n3ccnc3)ncnc21,–,91,99,–,–
C/C(=N\NC(=O)c1ccc(=O)[nH]n1)c1cccnc1,·,·,·,–,·
Cc1ccc(S(=O)(=O)Nc2ccc(SC(F)F)cc2)c(C)c1,·,·,·,–,·
CCCCCCS(=O)[C@H]1CS(=O)(=O)C[C@@H]1S(=O)CCCCCC (some centres not stated),–,–,–,–,–
Cc1ccccc1OCCNc1cc(N2CCCCC2)ccc1[N+](=O)[O-],–,95,89,–,–
Cc1cc(/C=N/NC(=O)c2cccc([N+](=O)[O-])c2)c(C)n1-c1ccc(Cl)cc1Cl,–,–,–,–,–
CCOC(=O)CC(=O)CSc1nc2c(cc1C#N)CCCCC2,–,66.5,–,–,–
O=C(Nc1ccccc1)NC1CCCCC1,–,–,–,–,–
OC(CNc1nc2ccccc2s1)c1ccccc1 (configuration not stated),–,69.5,94.6,–,–
COc1ccc(N2CCN(C(=O)c3cn(C4CCCC4)c(=O)c4c3c3ccccc3n4C)CC2)cc1,–,90,77,–,–
Cc1ccc(NC(=O)Cn2cnc3sc(C(=O)NCCN(C)C)c(C)c3c2=O)cc1Cl,·,·,·,–,·
Cn1cnnc1SCC(=O)Nc1sc2c(c1C#N)CCCCC2,·,·,·,32,·
O=C(COC(=O)Cn1cnc2ccccc21)NCCc1ccccc1,–,–,–,–,–
Cc1nc(NC(=O)c2ccc(Br)s2)sc1C(=O)N(C)C,–,–,–,–,–
O=C(c1ccccc1F)N1CCc2ccccc21,3.5,–,61.5,·,–
CCOC(=O)CN1CC23C=CC(O2)C(C(=O)Nc2ccc(OC)cc2OC)C3C1=O (configuration not stated),–,–,–,–,–
CCOc1ccc(-n2c(SCC(=O)Nc3ccc4c(c3)OCCO4)nc3c(c2=O)SCC3)cc1,–,63,77,–,–
O=S(=O)(NCc1csc(-c2cccnc2)n1)c1cccs1,–,–,–,–,–
Cc1ccc(NS(=O)(=O)c2cc(C(=O)N3CCc4ccccc4C3)ccc2Cl)cc1,–,–,–,–,–
O=C(N1CCOCC1)C1(c2ccccc2)CCCCC1,–,–,68.9,–,–
COc1ccc2nc(NC(=O)CSc3nc4ccccc4o3)sc2c1,–,–,62,–,–
SMILES,CYP2C9 act,CYP2C9 inhib,CYP2C19 inh,Measles CPE,CYP2C19 act
CC(C)c1onc(C(=O)NCc2ccc(F)cc2)c1[N+](=O)[O-],·,·,·,–,·
O=C1/C(=C/c2ccc(F)c(F)c2)CSc2sccc21,–,78,–,–,–
Cc1ccc(S(=O)(=O)CC(=O)c2ccc(C)c([N+](=O)[O-])c2)cc1,2,–,–,–,–
CCOc1ccc(C(=O)CC(=O)C(=O)NCCc2ccc(OC)c(OC)c2)cc1,·,·,·,37.9,·
CC(=O)N(CCO)Cc1cc2cc(C)cc(C)c2[nH]c1=O,–,–,–,–,–
COc1ccc(CCNc2c([N+](=O)[O-])c(=O)oc3ccccc23)cc1OC,–,–,59,–,–
Cc1c(C(=O)NCCN2CCOCC2)oc2ccccc12,–,–,54.4,–,–
C/C(=N\NC(=O)C(C)Oc1ccc([N+](=O)[O-])cc1)c1ccccn1 (configuration not stated),–,–,68.4,–,–
CCCCN1C(=O)CCC(C(=O)O)C1c1ccccc1 (configuration not stated),–,–,–,–,–
Cc1nnc(SCc2cnc(-c3ccccc3)o2)[nH]c1=O,–,–,–,–,–
CCOC(=O)C1=C(C)NC(C)=C(C(=O)OCC)C1C(=O)OCC(=O)c1ccc2c(c1)OCCO2,–,84.7,68.4,–,–
O=C(Nc1nnc(C2CC2)s1)C1Cc2ccccc2CN1S(=O)(=O)c1ccccc1F (configuration not stated),–,–,55,–,–
C=CCn1c(-c2ccc(Cl)cc2)c[nH]c1=S,–,–,66.4,–,–
CCOC(=O)N1CCN(/C=C(\C#N)c2nc3ccccc3s2)CC1,–,71,80,–,–
O=C(CSc1nc2ccccc2o1)Nc1nc2ccc(Br)cc2s1,–,81,94,–,–
CC(CNCc1ccc2c(c1)OCO2)NCc1ccc2c(c1)OCO2 (configuration not stated),–,–,67,–,–
CCCC(=O)Nc1cc(-c2nc3ncccc3o2)ccc1C,·,·,·,–,·

# Screens: PubChem, several laboratories
